Rows were chosen to be rich in hits. Some 20% of all compounds tested hit in one or more screens of this group.
Pf growth 48h: P. falciparum growth inhibition at 48 hours (one generation). Potency, µM (top dose mostly 28.7 µM), hits mostly inhibitors. 310,000 tested, 5.9% active. AID 504832. P. falciparum luciferase growth in erythrocytes, 48 h
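Firefly luciferase activity from engineered P. falciparum reports growth; inhibitors lower the luminescent signal. Cultures contained 2% hematocrit erythrocytes at 0.1% final parasitemia.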
Shiga inhibitor: inhibitors of Shiga toxin in Vero cells; Vero cells, Shiga toxin protein synthesis inhibition reporter; 290,000 tested, 9.2% active; AID 2315; inhibition, % at 38.7 µM; in the data active means inhibition mostly above about 28%, no sharp cut-off; inactive means mostly below about 43%
Pf growth 96h: inhibits malaria parasite growth, 96 h; P. falciparum luciferase reporter growth, 96 h; Potency, µM (highest dose often 28.7 µM), most hits filed as inhibitors; 320,000 tested, 6.9% active
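Erythrocytes infected with luciferase-expressing P. falciparum were dispensed at 2% hematocrit and 0.05% parasitemia (final), then incubated with compounds 96 hours at 37 C in 5% CO2. Luminescence after detection reagent addition reported growth.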
CHX counter: counter-screen for Shiga toxin inhibitors: cycloheximide protein synthesis inhibition. 300,000 tested, 12% active. max response, %. cell reporter, cycloheximide protein synthesis inhibition counterscreen; in the data active means max response mostly above about 13%, no sharp cut-off; inactive means mostly below about 14%; further: read at 38.3 µM for the half of the compounds with a filed dose
HCMV inh: inhibitors of human cytomegalovirus; AID 1259415; activity change, negative = inhibition, % at 57.5 µM; 410,000 tested, 4.5% active; HFF cells, HCMV-luciferase reporter, 72 h; stronger effect = lower value; in the data active means activity change below about -60%; inconclusive means no clear call, values can overlap the other calls; inactive means above about -39%
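Two compound doses tested in HFFs infected with HCMV-luciferase, MOI 1 PFU/cell, 72 h at 37C. Lysate luminescence read with OneGlo; data normalized against buffer-only and 10uM Salinomycin inhibitor controls.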
Of the large screens only hits and unclear results are named; the others gave an inactive call. Unless noted, the call rests on the fitted dose curve; in most records, active means well fitted inhibition curve with a large enough effect; inconclusive means small, poorly fitted or top-dose-only effect, or another doubt; inactive means no such curve, though single readings can be large or run the other way.

CC(C)CN1C(=O)C(=O)N(CC(=O)NCCCc2ccccc2)C1=O	none (no result: Pf growth 48h, Shiga inhibitor, Pf growth 96h, CHX counter)
Cc1cc(NCCCN2CCOCC2)n2c(nc3ccccc32)c1C#N	Pf growth 96h inconclusive (no result: Pf growth 48h)
O=C(O)CCC(=O)N1CCN(c2nc(-c3ccccc3)c3ccccc3n2)CC1	none
OC1(c2ccccc2)CN(c2ccccc2)C2=[N+]1CCS2 (centres undefined)	Pf growth 48h inconclusive, Pf growth 96h inconclusive, HCMV inh -62
CC(C)NC(=O)N(C)C[C@H]1Oc2c(NC(=O)c3ccc(-c4nccs4)cc3)cccc2C(=O)N([C@@H](C)CO)C[C@H]1C	none (no result: Pf growth 48h, Shiga inhibitor, Pf growth 96h, CHX counter)
c1ccc2c(CNC3CCCCCC3)c[nH]c2c1	Pf growth 96h 10µM (no result: Pf growth 48h)
CCS(=O)(=O)N1Cc2ccccc2CC1C(=O)Nc1nc2ccccc2[nH]1 (centres undefined)	Shiga inhibitor 194, CHX counter 34
COc1ccc(NC(=O)C2(C)Cc3c(-c4ccc(N(C)C)cc4)ccnc3O2)cc1 (centres undefined)	none (no result: Pf growth 48h, Shiga inhibitor, Pf growth 96h, CHX counter)
COC(=O)c1ccc(NC(=O)CC2C(=O)N(c3ccccc3)C(=O)N2C2CCCC2)cc1 (centres undefined)	none (no result: Pf growth 48h, Shiga inhibitor, Pf growth 96h, CHX counter)
Cc1ccc(N2CCN(C(=S)Nc3ccccc3C)CC2)cc1	none (no result: Shiga inhibitor)
COCCCN1C(=O)C(CC(=O)NCc2cccc3ccccc23)CC(C(=O)N(C)C)=C1C (centres undefined)	none (no result: Pf growth 48h, Shiga inhibitor, Pf growth 96h, CHX counter)
CC(=O)Nc1cccc(C(=O)OCC(=O)NCc2ccc(F)cc2)c1	Pf growth 48h 13µM
Cc1ccccc1OCc1nc2ccccc2c(=O)n1/N=C/c1cccc([N+](=O)[O-])c1	Shiga inhibitor active, CHX counter 23.0
CN(C)CCCNC(=O)[C@@H]1[C@@H](CO)[C@@H]2Cn3c(cccc3=O)[C@H]1N2C(=O)Nc1cc(F)ccc1F	none (no result: Pf growth 48h, Shiga inhibitor, Pf growth 96h, CHX counter)
CCOC(=O)Nc1ccc(NC(=O)c2ccccc2F)cc1	Shiga inhibitor 85.2, CHX counter 18.3
O=C(Cn1cnc([N+](=O)[O-])c1)NCc1ccc(F)cc1	Pf growth 96h 6.6µM
Cc1cc(C)cc(NC(=O)Nc2ccc3c(c2)CCC3)c1	none
NC(=O)CC(NC(=O)Cc1ccc(Br)cc1)c1ccc(N2CCN(c3ccccc3)CC2)c([N+](=O)[O-])c1 (centres undefined)	Pf growth 48h inconclusive, Pf growth 96h inconclusive, HCMV inh -62
COc1ccc(N(CC(=O)NC2CCCCC2)C(=O)CCC(=O)Nc2nc(C)cs2)cc1	Pf growth 48h inconclusive, Pf growth 96h inconclusive
COc1ccc(-c2nc(CSCC(=O)NCC3CCCO3)c(C)o2)cc1OC (centres undefined)	Pf growth 96h 15µM
O=C(CSc1nc(-c2ccccc2Cl)ns1)Nc1ccc2c(c1)OCO2	Pf growth 48h 1.17µM, Pf growth 96h inconclusive, CHX counter 15.2, HCMV inh inconclusive
COc1cccc2c1OCC/C2=N\NC(=O)COc1ccc(C)cc1	Shiga inhibitor 23.5, Pf growth 96h inconclusive
Fc1ccc(-n2c(Cc3ccccc3)nnc2SCc2nc(-c3cccs3)no2)cc1	Pf growth 48h 10µM (no result: HCMV inh)
COc1ccc(-c2nnc(SCCc3ccccc3)n2N)cc1	Shiga inhibitor 24.2 (no result: Pf growth 96h)
CCN(CC)C(=O)CN1CCN(Cc2ccc3c(c2)OCO3)CC1	none
CCNS(=O)(=O)c1c(C)cc(N2CCCC2=O)cc1C	Pf growth 96h inconclusive
CCOC(=O)Cn1c(S(=O)(=O)Cc2cccc(F)c2)nc(-c2ccccc2)c1-c1ccccc1	Pf growth 48h 8.3µM, Pf growth 96h 5.9µM, HCMV inh inconclusive
Cn1c(=O)n(Cc2ccco2)c(=N)c2c3c(sc21)CCC3	none (no result: Pf growth 96h)
CC1=CC(C)(C)NC(=S)N1c1cccc2ccccc12	HCMV inh -100.3
COc1ccc(-c2cc(=O)oc3c(C)c(OC(C)C(=O)Nc4ccc(CN5CCOCC5)cc4)ccc23)cc1 (centres undefined)	Pf growth 48h 7.4µM, Pf growth 96h 3.7µM, HCMV inh inconclusive
CCc1noc(C)c1C(=O)Nc1nc(-c2ccc(OC)cc2OC)cs1	Pf growth 48h 2.3µM, Pf growth 96h 2.3µM, HCMV inh inconclusive (no result: Shiga inhibitor, CHX counter)

Assay outcomes as filed in PubChem.
